Source: PubChem BioAssay

Molecular target: Ras-related C3 botulinum toxin substrate 1 (Homo sapiens) (UniProt P63000)
Assay: inhibition of wildtype Rac1 nucleotide loading – biochemical, multiplex bead flow cytometry, dose response (AID 1340)
Settings: GST-Rac1 beads, Bodipy-FL-GTP binding; at 100 µM (top of the series) unless noted

SMILES	GTP binding signal, raw median fluorescence (lower = inhibition) (MCF (arbitrary fluorescence units))
COc1cccc(Nc2c(F)c(F)c(F)c(F)c2C(=O)O)c1	0
COc1ccc(S(=O)(=O)Cc2ccc(C(=O)N3CCN(c4cc(Cl)ccc4C)CC3)o2)cc1	148
CCCCn1c(SCC(=O)c2ccccc2)nc2c1c(=O)[nH]c(=O)n2C	197
CC1Cc2ccccc2N1S(=O)(=O)c1cccc(C(=O)NCCCO)c1 (stereo not drawn)	323
COc1cc(/C=N/NC(=S)Nc2cccnc2)cc(OC)c1O	163
COc1cc2[nH]c(=S)nc(NCCC(C)C)c2cc1OC	123
O=C(CCc1nnc(-c2ccc3c(c2)OCO3)o1)N1CCC(c2ccc(F)cc2)C1 (stereo not drawn)	303
COc1ccc(/C=N/NC(=S)Nc2cc(S(=O)(=O)N3CCOCC3)ccc2N2CCOCC2)cc1O	0
COc1ccc(-c2c3c(nc4sc5c(=O)[nH]c(C)nc5c24)CCC3)cc1	153
CC(C)CCNC(=O)CN(CCCN1CCOCC1)C(=O)Cn1nnc(-c2ccc(F)cc2)n1	184
N#Cc1c(C(F)(F)F)cc(-c2ccc(Cl)cc2)[nH]c1=O	178
CCn1c2ccccc2c2nnc(SCC(=O)NCCOC)nc21	0
C/C(=N\NC(=O)c1c[nH]c2ccccc12)c1ccc(C)o1	150
Cc1ccc(-c2noc(CN3C(C)CCCC3C)n2)cc1 (stereo not drawn)	216
COc1cc2c(cc1OC)-c1cc(NC3CCCCCCC3)nc(=O)n1CC2	142
O=C(N/N=C/c1c(O)n(Cc2ccccc2)c(=O)c2ccccc12)c1cccnc1	87
COC(=O)c1cccc(NC(=O)c2nn(C)c(=O)c3ccccc23)c1	179
N#C/C(=C/c1ccc(-c2cc(C(=O)O)cc(C(=O)O)c2)o1)c1nc2ccccc2s1	110
COc1ccc(/C=C2\SC(=S)NC2=O)cc1OS(=O)(=O)c1ccc(NC(C)=O)cc1	261

SMILES	GTP binding signal, raw median fluorescence (lower = inhibition) (MCF (arbitrary fluorescence units))
CCc1nnc(NC(=O)CCC(=O)N2CCN(c3ccccn3)CC2)s1	190
Cc1cc(C(F)F)n2nc(C(=O)Nc3ccc(S(=O)(=O)N4CCCCCC4)cc3)nc2n1	257
NC(=O)COC(=O)c1cccc2c1-c1ccccc1C2=O	176
Cc1nnc(OC(C)C)c2nn(-c3ccccc3F)c(C)c12	0
Oc1ccc(/C=N/NC(=S)N/N=C/c2ccc(O)cc2)cc1	177
C=CC#CC[N+]1(CC#Cc2ccccc2)CCOCC1	537
CCN1/C(=C/c2ccc3cc(C)ccc3[n+]2C)Sc2ccc3sccc3c21	263
O=[N+]([O-])c1ccc2c(c1)c(-c1ccccc1)nc1nncn12	203
O=S(=O)(N/N=C\c1cccnc1)c1ccccc1	227
COc1ccc(CCn2c(C(C)C)nc3c(c(=O)c4ccccc4n3C)c2=O)cc1	241
CC(C)Cc1csc(NC(=O)c2ccccc2Cl)c1C(=O)O	214
COc1ccccc1OCc1cccc(C(=O)O)c1	42
COc1ccc(OC)c(Nc2nc(-c3sc(N)nc3C)cs2)c1	179
COc1ccc(C(=O)c2c(O)cc(-c3ccc(OC)cc3)oc2=O)cc1	249
O=C(O)c1nnn(Cc2ccc(Br)cc2)c1C(=O)O	30.6
Cc1ccc(OCCn2cc(C(=O)O)c3ccccc32)cc1C	32.5
COc1cc(/C=N/Nc2ncnc3sc4c(c23)CCC4)ccc1O	126
COc1ccc(S(=O)(=O)N2CCOCC2)cc1NC(=O)COc1cccnc1[N+](=O)[O-]	190
COc1ccc(/C=N/n2c(N)c(S(=O)(=O)c3cccs3)c3nc4ccccc4nc32)cc1OC	118
